Measurements published in PubChem BioAssay (EPA / NIEHS).
Values joined by “and” are separate entries in the source; they are usually repeats but may differ in a detail not shown here. Equal values may be shown once. Inconclusive results are not listed. A structure can be active in one record and inactive in another. Active and inactive are the calls of the source. How the source made its calls: active means hit-call score of the fitted dose curve at least 0.9, where 1 is the maximum; inconclusive means response in the unintended direction; inactive means score below 0.9.

Molecular target: human Thyroid hormone Receptor beta (TRb), THRB (gene 7068) (UniProt P10828)
Sequence (P10828 whole entry, looked up): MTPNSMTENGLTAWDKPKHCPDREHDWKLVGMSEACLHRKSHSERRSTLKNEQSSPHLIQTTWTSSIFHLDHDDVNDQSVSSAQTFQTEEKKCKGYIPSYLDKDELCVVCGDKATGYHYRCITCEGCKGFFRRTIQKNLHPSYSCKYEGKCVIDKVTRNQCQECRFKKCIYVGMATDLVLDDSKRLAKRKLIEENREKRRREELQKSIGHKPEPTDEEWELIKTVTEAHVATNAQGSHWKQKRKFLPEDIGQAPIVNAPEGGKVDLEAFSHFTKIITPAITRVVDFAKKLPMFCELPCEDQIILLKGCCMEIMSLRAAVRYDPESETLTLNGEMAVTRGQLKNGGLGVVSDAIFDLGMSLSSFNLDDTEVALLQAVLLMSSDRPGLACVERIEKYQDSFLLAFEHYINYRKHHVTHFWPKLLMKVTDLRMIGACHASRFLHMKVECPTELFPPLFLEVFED
Assay: ATG_hTRb_XSP2: Attagene TRANS-FACTORIAL Multi-Species (XSP2) HepG2 Assay for human Thyroid hormone Receptor beta (TRb) (AID 2283840);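 further: actives raise reporter mRNA so potency reflects agonist-like gain of signal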
Outline: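 In this cell-based multiplex, HepG2 liver cells carrying transfected GAL4-UAS reporter constructs are exposed to chemical for 24 hours, then reporter transcripts are measured by RT-PCR with capillary electrophoresis, scored as gain of signal against DMSO.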

For `CC(C)(c1ccccc1)c1ccc(O)cc1`, which outcome is on record?
The outcome was “inactive”.

Which outcome does the source give for `CCOC(=O)C(O)(c1ccc(Cl)cc1)c1ccc(Cl)cc1` here?
Its outcome is “inactive”.

Which outcome does the source give for `Cc1cc(-c2ccc(N)c(C)c2)ccc1N` here?
Its outcome is “inactive”.

With `Clc1ccc(C(c2ccccc2Cl)C(Cl)(Cl)Cl)cc1` (stereo not drawn) as the compound, how does the outcome read?
Its outcome is “inactive”.

Which results are given for `CCC(=O)O[C@H]1CC[C@H]2[C@@H]3CCC4=CC(=O)CC[C@]4(C)[C@H]3CC[C@]12C`?
AC50: 0.157 µM (active); outcome: inactive

For `CC(c1ccc(O)cc1)(c1ccc(O)cc1)c1ccc(O)cc1`, which outcome is on record?
The outcome was “inactive”.

Which outcome does the source give for `ClC(Cl)=C(c1ccc(Cl)cc1)c1ccc(Cl)cc1` here?
The outcome was “inactive”.

Which outcome does the source give for `C[C@]12CCC(=O)C=C1CC[C@@H]1[C@@H]2CC[C@@]2(C)[C@H]1CC[C@]2(C)O` here?
The outcome was “inactive”.

For `c1cc2ccc3cccc4ccc(c1)c2c34`, which outcome is on record?
The outcome was “inactive”.

For `CC(C)(O)C(=O)Nc1ccc([N+](=O)[O-])c(C(F)(F)F)c1`, which outcome is on record?
Its outcome is “inactive”.

For `C[C@]12CCC(=O)C=C1CC[C@@H]1[C@@H]2CC[C@]2(C)C(=O)CC[C@@H]12`, which outcome is on record?
The outcome was “inactive”.

Test system: Sodium/Iodide Symporter (NIS), SLC5A5 (gene 6528)
Assay: CPHEA_Stoker_NIS_Inhibition_RAIU: CPHEA's Radioactive Iodide Uptake (RAIU) Assay for Sodium/Iodide Symporter (NIS) Inhibition, Stoker and Laws Labs (AID 2283841)
Outline: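 HEK293T cells stably expressing human NIS (hNIS-HEK293T-EPA) were exposed to test chemicals at 0.001–100uM (0.5% final DMSO) with 125I at a final 329pM in HBSS/10mM HEPES pH 7.4. After 2 hours at room temperature and ice-cold washes, intracellular 125I was counted as CPM and normalized to DMSO wells.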

With `O=NN(c1ccccc1)c1ccccc1` as the compound, how does the outcome read?
Its outcome is “inactive”.

For `NS(=O)(=O)C(F)(F)C(F)(F)C(F)(F)C(F)(F)C(F)(F)C(F)(F)C(F)(F)C(F)(F)F`, which outcome is on record?
Its outcome is “inactive”.

With `Cc1cccc(C)c1N` as the compound, how does the outcome read?
The outcome was “inactive”.

For `CCNc1nc(NC(C)C)nc(SC)n1`, which outcome is on record?
Its outcome is “inactive”.

Which outcome does the source give for `CC(C)(c1ccccc1)c1ccc(O)cc1` here?
The outcome was “inactive”.

For `CCOC(=O)C(O)(c1ccc(Cl)cc1)c1ccc(Cl)cc1`, which outcome is on record?
Its outcome is “inactive”.

For `CCCCCCCCCC[N+](C)(C)CCCCCCCCCC`, which outcome is on record?
The outcome was “inactive”.

Which outcome does the source give for `O=S(=O)(O)C(F)(F)C(F)(F)C(F)(F)C(F)(F)F` here?
The outcome was “inactive”.

For `CCC(C)c1cc([N+](=O)[O-])cc([N+](=O)[O-])c1O` (stereo not drawn), which outcome is on record?
The outcome was “inactive”.

For `CO/C=C(/C(=O)OC)c1ccccc1COc1cccc(C(F)(F)F)n1`, which outcome is on record?
The outcome was “inactive”.

With `CCSC(=O)N(CC)C1CCCCC1` as the compound, how does the outcome read?
Its outcome is “inactive”.

Which outcome does the source give for `ClC1=C(Cl)[C@]2(Cl)[C@@H]3[C@@H](Cl)[C@H]4O[C@H]4[C@@H]3C1(Cl)C2(Cl)Cl` here?
Its outcome is “inactive”.

Which outcome does the source give for `CCC(=O)O[C@H]1CC[C@H]2[C@@H]3CCC4=CC(=O)CC[C@]4(C)[C@H]3CC[C@]12C` here?
The outcome was “inactive”.

Which outcome does the source give for `O=C(O)C(F)(F)C(F)(F)C(F)(F)C(F)(F)C(F)(F)F` here?
The outcome was “inactive”.

For `CCC(C)(c1ccc(O)cc1)c1ccc(O)cc1`, which outcome is on record?
The outcome was “inactive”.

Which outcome does the source give for `Cc1ccccc1CO[C@@H]1C[C@@]2(C(C)C)CC[C@]1(C)O2` here?
Its outcome is “inactive”.

For `Oc1ccc(C(c2ccc(O)cc2)(C(F)(F)F)C(F)(F)F)cc1`, which outcome is on record?
The outcome was “inactive”.

With `O=C(O)C(F)(F)C(F)(F)C(F)(F)C(F)(F)C(F)(F)C(F)(F)C(F)(F)C(F)(F)C(F)(F)F` as the compound, how does the AC50 read?
The AC50 was 12.8 µM (active).

What about the outcome of the same compound?
The outcome was “inactive”.

With `ClC1=C(Cl)[C@]2(Cl)[C@@H]3[C@@H]4C[C@@H]([C@H]5O[C@@H]45)[C@@H]3[C@@]1(Cl)C2(Cl)Cl` as the compound, how does the outcome read?
The outcome was “inactive”.

With `CC#Cc1cc(C)nc(Nc2ccccc2)n1` as the compound, how does the outcome read?
Its outcome is “inactive”.

For `O=C(O)C(F)(F)C(F)(F)C(F)(F)C(F)(F)C(F)(F)C(F)(F)C(F)(F)C(F)(F)F`, which AC50 is on record?
The AC50 was 12 µM (active).

With `O=S(=O)(O)C(F)(F)C(F)(F)C(F)(F)C(F)(F)C(F)(F)C(F)(F)F` as the compound, how does the AC50 read?
The AC50 was 23.3 µM (active) and 7.48 µM (active) and 2.33 µM (active).

Test system: not listed separately
Assay: CPHEA_Stoker_NIS_Cytotoxicity: Cytotoxicity Assessment for CPHEA's Radioactive Iodide Uptake (RAIU) Assay for Sodium/Iodide Symporter (NIS) Inhibition, Stoker and Laws Labs (AID 2283897);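 on AC50: active means loss of ATP signal versus DMSO meaning cytotoxicity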
Outline: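 hNIS-HEK293T-EPA human kidney cells were exposed for 2 hours at room temperature to test chemicals (0.001–100uM, 0.5% final DMSO) in HEPES-buffered HBSS, pH 7.4. Viability was read as ATP content by luciferase bioluminescence, loss of signal versus DMSO.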

For `O=NN(c1ccccc1)c1ccccc1`, which outcome is on record?
Its outcome is “inactive”.

With `NS(=O)(=O)C(F)(F)C(F)(F)C(F)(F)C(F)(F)C(F)(F)C(F)(F)C(F)(F)C(F)(F)F` as the compound, how does the outcome read?
Its outcome is “inactive”.

Which outcome does the source give for `Cc1cccc(C)c1N` here?
Its outcome is “inactive”.

For `CCNc1nc(NC(C)C)nc(SC)n1`, which outcome is on record?
Its outcome is “inactive”.

For `COc1ccc(O)c(C(C)(C)C)c1`, which outcome is on record?
Its outcome is “inactive”.

With `CC(C)(c1ccccc1)c1ccc(O)cc1` as the compound, how does the outcome read?
The outcome was “inactive”.

With `CCOC(=O)C(O)(c1ccc(Cl)cc1)c1ccc(Cl)cc1` as the compound, how does the outcome read?
The outcome was “inactive”.

Which outcome does the source give for `CCCCCCCCCC[N+](C)(C)CCCCCCCCCC` here?
Its outcome is “inactive”.

For `O=S(=O)(O)C(F)(F)C(F)(F)C(F)(F)C(F)(F)F`, which outcome is on record?
Its outcome is “inactive”.

For `CCC(C)c1cc([N+](=O)[O-])cc([N+](=O)[O-])c1O` (stereo not drawn), which outcome is on record?
Its outcome is “inactive”.

For `Oc1c(Cl)c(Cl)c(Cl)c(Cl)c1Cl`, which outcome is on record?
Its outcome is “inactive”.

Which outcome does the source give for `CO/C=C(/C(=O)OC)c1ccccc1COc1cccc(C(F)(F)F)n1` here?
Its outcome is “inactive”.

Which outcome does the source give for `CCSC(=O)N(CC)C1CCCCC1` here?
The outcome was “inactive”.

For `ClC1=C(Cl)[C@]2(Cl)[C@@H]3[C@@H](Cl)[C@H]4O[C@H]4[C@@H]3C1(Cl)C2(Cl)Cl`, which outcome is on record?
The outcome was “inactive”.

Which AC50 does the source give for `CCC(=O)O[C@H]1CC[C@H]2[C@@H]3CCC4=CC(=O)CC[C@]4(C)[C@H]3CC[C@]12C` here?
Its AC50 is 0.646 µM (active).

With `ClC(Cl)=C(c1ccc(Cl)cc1)c1ccc(Cl)cc1` as the compound, how does the outcome read?
Its outcome is “inactive”.

With `CCC(C)(c1ccc(O)cc1)c1ccc(O)cc1` as the compound, how does the outcome read?
The outcome was “inactive”.

With `c1ccc(-c2ccccc2)cc1` as the compound, how does the outcome read?
Its outcome is “inactive”.

With `Cc1ccccc1CO[C@@H]1C[C@@]2(C(C)C)CC[C@]1(C)O2` as the compound, how does the outcome read?
The outcome was “inactive”.

With `Oc1ccc(C(c2ccc(O)cc2)(C(F)(F)F)C(F)(F)F)cc1` as the compound, how does the outcome read?
The outcome was “inactive”.

With `O=C(O)C(F)(F)C(F)(F)C(F)(F)C(F)(F)C(F)(F)C(F)(F)C(F)(F)C(F)(F)C(F)(F)F` as the compound, how does the outcome read?
Its outcome is “inactive”.

With `ClC1=C(Cl)[C@]2(Cl)[C@@H]3[C@@H]4C[C@@H]([C@H]5O[C@@H]45)[C@@H]3[C@@]1(Cl)C2(Cl)Cl` as the compound, how does the outcome read?
Its outcome is “inactive”.

For `Cc1cc2c3c(c1)C(c1ccccc1)=N[C@@H](NC(=O)c1ccncc1)C(=O)N3CC2`, which outcome is on record?
Its outcome is “inactive”.

For `CC#Cc1cc(C)nc(Nc2ccccc2)n1`, which outcome is on record?
The outcome was “inactive”.

For `CC(C)(O)C(=O)Nc1ccc([N+](=O)[O-])c(C(F)(F)F)c1`, which outcome is on record?
The outcome was “inactive”.

Which outcome does the source give for `CCOP(=S)(OCC)SCSC(C)(C)C` here?
Its outcome is “inactive”.

With `O=C(O)C(F)(F)C(F)(F)C(F)(F)C(F)(F)C(F)(F)C(F)(F)C(F)(F)C(F)(F)F` as the compound, how does the outcome read?
Its outcome is “inactive”.

Which outcome does the source give for `O=S(=O)(O)C(F)(F)C(F)(F)C(F)(F)C(F)(F)C(F)(F)C(F)(F)F` here?
Its outcome is “inactive”.
